# Measured values: PubChem BioAssay AID1845227 (National Center for Advancing Translational Sciences (NCATS), 2023)
# Results filed as inconclusive are left out. A call without a number means that no potency is given here. Activity calls are given as the source filed them. The call rests on the fitted dose curve; in most records, active means well fitted inhibition curve with a large enough effect; inconclusive means small, poorly fitted or top-dose-only effect; inactive means no such curve, though single readings can be large or run the other way.
# Target: Luciferin 4-monooxygenase (Photinus pyralis) (UniProt P08659)
# Experiment: Confirmatory firefly luciferase (FLuc) qHTS assay for identification of artifact compounds
# Details: purified FLuc enzyme, luminescence, 5 min; series mostly up to 38.9 µM
# Excerpt: PI: Alexander Tropsha Ph.D. UNC Eshelman School of Pharmacy University of North Carolina, Chapel Hill, North Carolina Hits from high-throughput screening (HTS) of chemical libraries are often false positives due to their interference with the assay detection technology. In response to this problem, we generated the largest publicly available library of chemical liabilities and developed a free webtool to predict HTS artifacts, both of which are described herein. More specifically, we generated, curated, and integrated HTS datasets for thiol reactivity, redox activity, and luciferase (firefly and nano) activity. Using these curated datasets, we developed and validated several Quantitative Structure-Interference Relationship (QSIR) models to predict nuisance behavior. […] These models were employed for virtual profiling of the National Center for Advancing Translational Science's (NCATS) in-house library, and 256 compounds for each assay were selected for the experimental validation of nuisance behavior. The BA for these external predictions ranged from 58 to 78% for compounds within the applicability domains of the models. […] The models developed in this study, along with aggregation models previously developed by our group (SCAM Detective) were implemented in "Liability Predictor," an online tool which may be used as part of chemical library design or for triaging HTS hits. Both the models and the curated datasets are publicly available at https://liability.mml.unc.edu/.
# PROTOCOL TABLE SEQUENCE No. (e.g., 1, 2, 3, etc.); […] (e.g., Cells, Incubation, Reagent, etc.); VALUE; DESCRIPTION. 1; Reagent; 3 uL; Luciferase substrate mixture. 2; Compounds and control; 16 nL; Kalypsis pin tool (Wako USA) equipped with a 1536-well pin head. 3; Incubation; 15 min. 4; Reagent; 1 uL; Luciferase enzyme. 5; Incubation; 5 min. 6; Detection; Luminescence, ViewLux microplate reader. NOTES (numbers refer to Sequence numbers above) 1. 3 uL of luciferase substrate mixture containing D-luciferin and ATP (final concentrations of 10 uM and 10 uM, respectively) in assay buffer (10 mM Mg-acetate, 0.01% Tween-20, 0.05% bovine serum albumin, 50 mM Tris acetate, pH 7.6) was dispensed into all wells of a 1536-well assay plate (solid-bottom white plate; Greiner Bio One, Monroe, NC). 2. A Wako Pin-tool (Wako Automation, Richmond, VA) was used to transfer 16 nL of compounds (consisting of 7-plates in qHTS format, final concentration range 18.3 nM to 114 uM) or control PTC124 (final concentration range 1.22 nM to 40 uM). 3. 15 min. incubation at room temperature protected from light. 4. 1 uL of luciferase enzyme (final concentration 10 nM, Photinus pyralis luciferase) or buffer was dispensed for a final assay volume of 4 uL. 5. Plates were centrifuged (121xg, 15 seconds) and incubated for 5 minutes. 6. Samples were read for luminescence on a ViewLux CCD imager (PerkinElmer). Data were normalized to no-enzyme (0% activity) and no-inhibitor (DMSO; 100%) controls and the resulting percent inhibition data were fitted to a 4-parameter Hill equation using NCATS in-house software.
# Potency means the concentration at half of the fitted maximal effect.
row,Compound,Potency
1,Cc1ccc(C)c(NC(=O)Cn2c(=O)n(-c3ccc(CC(=O)NCC4CCCO4)cc3)c(=O)c3ccccc32)c1 (stereo not given),inactive
2,CC1=C(C(=O)Nc2ccc(Cl)cc2)C(c2ccccc2C)n2ncc(C(=O)Nc3ccc(C)cc3)c2N1 (stereo not given),inactive
3,CCN(C(=O)Cn1nc(Cc2cccnc2)c2ccccc2c1=O)c1cc(C)ccc1C,inactive
4,Nc1nc2nc(-c3ccc(Cl)cc3)cc(C(F)(F)F)n2n1,inactive
5,Cc1c(CCNC(=O)Cc2ccc(F)cc2)sc2nc(-c3ccc(F)cc3)nn12,inactive
6,Cc1ccc2nc(-c3cccs3)c(Nc3ccccc3)n2c1,inactive
7,CNc1cccc(S(=O)(=O)N2CCCN(S(=O)(=O)c3ccc4c(c3)OCCO4)CC2)c1,inactive
8,COc1ccc(NC(=O)C(C)n2nc(-c3cc(C)ccc3C)c3c(c2=O)CCCC3)cc1 (stereo not given),inactive
9,Cc1ccc(-c2nc(S(=O)(=O)c3ccc(C)cc3)c(N3CCCCC3)o2)cc1,inactive
10,CCCn1c(-c2cccc(Br)c2)nc2ccccc21,inactive
11,CC(C)(C)OC(=O)N1CCN(c2ccc(NCc3ccc(-c4ccc(C#N)cc4)nc3)cc2)CC1,inactive
12,Clc1ccc(-c2noc3ncnc(N4CCCCC4)c23)cc1,inactive
13,CC1=CC23C(=O)C(C=C(CO)[C@@H](O)[C@]2(O)[C@H]1O)[C@H]1[C@@H](C[C@H]3C)C1(C)C (stereo not given in full),inactive
14,O=C(COc1ccccc1C(=O)Nc1ccccc1)Nc1cccc([N+](=O)[O-])c1,inactive
15,O=C(/C=C/c1ccc(O)c(O)c1)c1ccc(O[C@@H]2O[C@H](CO)[C@@H](O)[C@H](O)[C@H]2O)c(O)c1O,inactive
16,CCN(Cc1cccc(S(=O)(=O)O)c1)c1ccc(C(=C2C=CC(=[N+](CC)Cc3cccc(S(=O)(=O)O)c3)C=C2)c2ccccc2S(=O)(=O)[O-])cc1,12.2 µM (active)
17,CC(NC(=O)CSc1nc(-c2ccccc2F)nc2cc(=O)[nH]n12)c1nc2ccccc2n1C (stereo not given),inactive
18,CC(C)(C)C(=O)OCC(=O)[C@H]1CC[C@H]2[C@@H]3CCC4=CC(=O)CC[C@]4(C)[C@H]3CC[C@]12C,inactive
19,COc1cccc(-c2nnc(Nc3nc4ccc(OC)cc4s3)o2)c1,inactive
20,Cc1ccccc1CNC(=O)C(C)N(c1ccccc1)S(C)(=O)=O (stereo not given),inactive

row,Compound,Potency
1,CO[C@H]1[C@@H](O)[C@H](N)[C@@H](O[C@H]2O[C@H]([C@H](C)N)CC[C@H]2N)[C@H](O)[C@@H]1N(C)C(=O)CN,inactive
2,COc1ccc(NC(=O)C2CCCN(S(=O)(=O)c3cccc4nonc34)C2)cc1Cl (stereo not given),inactive
3,Cc1ccc2oc(C(=O)Nc3ccc(S(=O)(=O)N(C)c4ccccc4)cc3)cc(=O)c2c1,inactive
4,CCCOc1ccc(C(=O)Nc2ccc3oc(-c4ccncc4)nc3c2)cc1,inactive
5,C[C@H](CCC(=O)NCCS(=O)(=O)O)C1CC[C@H]2C3CC[C@@H]4C[C@H](O)CC[C@]4(C)C3C[C@H](O)[C@]12C (stereo not given in full),inactive
6,CCCc1cc(=O)[nH]c(SCc2nc(-c3ccccc3F)no2)n1,inactive
7,COc1ccc(C2Nc3ccccc3C(=O)N2Cc2ccccc2)cc1Oc1ccc(NC(C)=O)cc1 (stereo not given),inactive
8,COC(=O)CN1C(=O)[C@@H]2[C@H](C1=O)[C@@H]1CC(C(=O)OC)=C[C@@H](C(=O)OC)C3C1=C(C(=O)C31CCCCC1)[C@@H]2C (stereo not given in full),inactive
9,CCc1cccc(NC(=O)C2CCC(CNS(=O)(=O)c3csc(C(N)=O)c3)CC2)c1 (stereo not given),inactive
10,O=C(Nc1ccccc1-c1nc2ccccc2s1)c1cc(Cl)cc(Cl)c1,inactive
11,Cc1cc(-c2ccccc2)n2nc(-c3ccc(Cl)cc3)cc2n1,inactive
12,Cc1cccc(NC(=O)COC(=O)CCCC2=NS(=O)(=O)c3ccccc3N2)c1,inactive
13,O=S(=O)(c1ccc2c(c1)OCCO2)N1CCN(S(=O)(=O)c2c(F)cccc2F)CC1,inactive
14,Cc1cc(Cl)ccc1NC(=O)c1cc2ccccn2n1,8.64 µM (active)
15,Cc1ccc(C2C=C(c3ccccc3)Nc3nc(NS(=O)(=O)c4ccccc4)nn32)cc1 (stereo not given),inactive
16,Cc1ccc(NC(=O)c2ccc3[nH]c(C)cc(=O)c3c2)cc1,inactive
17,COc1ccc(CCNC(=O)c2c(C)oc3ncn(C)c(=O)c23)c(OC)c1,inactive
18,COc1ccc(-c2c3c(=O)n(C)c(=O)n(C)c3c3n2-c2ccccc2NC3c2ccccc2OC)cc1 (stereo not given),inactive
19,Cc1ccc(-n2nnnc2CNC(=O)C(C)C)cc1C,inactive
20,CC(C)CN(CCNC(=O)c1cn(C)c2ccc(S(=O)(=O)N3CCOCC3)cc2c1=O)CC(C)C,inactive
